Here are results for 8 compounds from PubChem BioAssay (Tox21).

Unmarked numbers belong to inactive results. Records with an inconclusive call do not appear. The source made the active and inactive calls. Calls follow the shape of the dose curve; as a rule, active = well fitted curve in the direction sought with a large enough effect in the repeat runs; inconclusive = weak or mixed curves; inactive = no such curve, though single readings can be large; an effect the other way counts as inactive or inconclusive.

Experiment [1] can be described thus: qHTS RealTime-Glo MT Cell Viability Assay in HEK293 cells - 0 hour (AID 1224880). Also: top concentration of the series differs between compounds; nearly all actives have a fitted effect of over 45% in size. The method, boiled down:
(§1)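 Viable HEK293 cells reduce a cell-permeant prosubstrate; the product diffuses out and is consumed by NanoLuc in the medium to give light. Compounds went in after a 5 h incubation and plates were read over the treatment course.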
(In general: In qHTS, concentration-response curves come from the screen itself.)

Experiment [2] is described as follows: A CellTox Green Cytotoxicity Assay to monitor cytotoxicity in HEK293 cells - 32 hour (AID 1224881). Also: nearly all actives have a fitted effect of over 40% in size. The method, boiled down:
(§2)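 Fluorescence intensity, read at 0, 8, 16, 24, 32 and 40 h of compound treatment, reflected dye binding to DNA of dead HEK293 cells; compounds (23 nL, DMSO) were added 5 h after plating cells with reagent.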

A short description of experiment [3]: A CellTox Green Cytotoxicity Assay to monitor cytotoxicity in HepG2 cells - 0 hour (AID 1224882). Also: nearly all actives have a fitted effect of over 35% in size. The method, boiled down: (§3)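 Using 1536-well format, dye-containing HepG2 suspension was seeded, allowed 5 h at 37 C/5% CO2, dosed by pintool with compounds, positive and negative controls, and imaged for fluorescence across 40 h.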
Experiment [4] in a line: A CellTox Green Cytotoxicity Assay to monitor cytotoxicity in HepG2 cells - 32 hour (AID 1224883). Also: nearly all actives have a fitted effect of over 50% in size. The method, boiled down:
as §3

Experiment [5] in a line: A CellTox Green Cytotoxicity Assay to monitor cytotoxicity in HEK293 cells - 8 hour (AID 1224884). Also: nearly all actives have a fitted effect of over 35% in size. The method, boiled down: as §2
A short description of experiment [6]: qHTS RealTime-Glo MT Cell Viability Assay in HepG2 cells - 16 hour (AID 1224885). Also: nearly all actives have a fitted effect of over 50% in size. The method, boiled down: (§4)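 qHTS, HepG2, 600 cells/well, RealTime-Glo (NanoLuc + prosubstrate) added with cells; 5 h preincubation; DMSO compound addition; 37 C; luminescence at 0/8/16/24/32/40 h.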
The nature of experiment [7]: qHTS RealTime-Glo MT Cell Viability Assay in HEK293 cells - 24 hour (AID 1224886). Also: nearly all actives have a fitted effect of over 50% in size. Also: potency is read from the fitted curve at half-maximal effect. The method, boiled down:
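Assay medium contained NanoLuc luciferase plus cell-permeant prosubstrate, added with HEK293 cells at 600 cells/well. After 5 h at 37 C/5% CO2 compounds were added; plates stayed at 37 C for 40 h with serial luminescence reads.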

Experiment [8] can be described thus: qHTS RealTime-Glo MT Cell Viability Assay in HEK293 cells - 8 hour (AID 1224887). Also: nearly all actives have a fitted effect of over 50% in size. Also: potency is read from the fitted curve at half-maximal effect. The method, boiled down: as §1
Experiment [9] is described as follows: A CellTox Green Cytotoxicity Assay to monitor cytotoxicity in HEK293 cells - 16 hour (AID 1224888). Also: nearly all actives have a fitted effect of over 35% in size. The method, boiled down:
as §2

The nature of experiment [10]: qHTS RealTime-Glo MT Cell Viability Assay in HepG2 cells - 0 hour (AID 1224889). Also: nearly all actives have a fitted effect of over 50% in size. The method, boiled down:
as §4

The nature of experiment [11]: A CellTox Green Cytotoxicity Assay to monitor cytotoxicity in HepG2 cells - 8 hour (AID 1224890). Also: nearly all actives have a fitted effect of over 45% in size. The method, boiled down:
as §3

A short description of experiment [12]: qHTS assay to identify small molecule antagonists of the estrogen receptor alpha (ER-alpha) signaling pathway using the BG1 cell line in the presence of 0.1 nM 17-beta-estradiol - cell viability counter screen (AID 1259241). Also: nearly all actives have a fitted effect of over 40% in size. The method, boiled down:
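Measures cytotoxicity alongside the ER-alpha antagonist readout: VM7Luc4E2 cells, charcoal-stripped serum, 0.1 nM 17beta-estradiol final, 22 hr compound incubation at 37C, CellTiter-Fluor fluorescence.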

Experiment [13] in a line: qHTS assay to identify small molecule antagonists of the androgen receptor (AR) signaling pathway using the MDA cell line in the presence of 0.5 nM R1881 - cell viability counter screen (AID 1259242). Also: nearly all actives have a fitted effect of over 45% in size. The method, boiled down: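 Viability of MDA-kb2 cells was multiplexed with the luciferase AR readout; after 16 hr with compounds and R1881 at 0.5 nM final, CellTiter-Fluor fluorescence was recorded.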

Experiment [14] is described as follows: qHTS assay to identify small molecule HDAC inhibitors (AID 1259364).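 Also: wild-type HCT-116 cells with endogenous class I/II HDAC activity; top concentration of the series differs between compounds; nearly all actives have a fitted effect of over 45% in size.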 The method, boiled down:
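Read-out: luminescence of HDAC-Glo I/II reagent, 30 min RT, reflecting class I/II deacetylase activity in whole HCT-116 cells pre-exposed 2 h to DMSO-dissolved compounds.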

The nature of experiment [15]: qHTS assay to identify small molecule HDAC inhibitors - cell viability counter screen (AID 1259365). The method, boiled down: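 Following a 2hr exposure of overnight-plated wild-type HCT-116 cells to DMSO-delivered compounds, CellTiter-Glo was added and luminescence recorded after 30min at room temperature.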
The nature of experiment [16]: qHTS assay to identify small molecule agonists of the sonic hedgehog signaling (Shh) pathway - cell viability counter screen (AID 1259366). Also: nearly all actives have a fitted effect of over 50% in size. The method, boiled down: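 After a 4hr attachment at 37C, NIH/3T3 cells bearing an integrated Gli1-driven luciferase reporter were dosed with compounds. Treatment lasted 24hr, with the final hour including CellTiter-Fluor for a fluorescence viability measurement.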

A short description of experiment [17]: qHTS assay to identify small molecule antagonists of the sonic hedgehog signaling (Shh) pathway - cell viability counter screen (AID 1259367). Also: nearly all actives have a fitted effect of over 55% in size. Also: potency is read from the fitted curve at half-maximal effect. The method, boiled down: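 NIH/3T3-derived Gli1-Luc reporter cells, 2,000/well, plated 4 hr before compound addition, then stimulated with conditioned medium for 24 hr at 37C. Viability measured in the same wells by CellTiter-Fluor fluorescence, reagent added at 23 hr for 1 hr.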

In experiment [18] the target is Androgen receptor (Homo sapiens) (UniProt P10275). Briefly: qHTS assay to identify small molecule antagonists of the androgen receptor (AR) signaling pathway using the MDA cell line in the presence of 0.5 nM R1881 (AID 1259243). Also: nearly all actives have a fitted effect of over 50% in size. The method, boiled down:
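Reporter cells cultured without CO2 receive test chemicals, then 0.5 nM R1881 final; after 16 hr at 37C, ONE-Glo is added and light output recorded.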

For experiment [19], the target named is Estrogen receptor (Homo sapiens) (UniProt P03372). As to the kind of experiment: qHTS assay to identify small molecule antagonists of the estrogen receptor alpha (ER-alpha) signaling pathway using the BG1 cell line in the presence of 0.1 nM 17-beta-estradiol (AID 1259244). Also: nearly all actives have a fitted effect of over 50% in size. The method, boiled down: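 Estradiol at 0.1 nM (final) stimulates the endogenous ER-alpha of VM7Luc4E2 cells carrying an ERE-driven luciferase; compounds are co-incubated 22 h at 37C and luciferase output quantified by luminescence.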
Chain of Estrogen receptor (Homo sapiens) (P03372 whole entry, looked up): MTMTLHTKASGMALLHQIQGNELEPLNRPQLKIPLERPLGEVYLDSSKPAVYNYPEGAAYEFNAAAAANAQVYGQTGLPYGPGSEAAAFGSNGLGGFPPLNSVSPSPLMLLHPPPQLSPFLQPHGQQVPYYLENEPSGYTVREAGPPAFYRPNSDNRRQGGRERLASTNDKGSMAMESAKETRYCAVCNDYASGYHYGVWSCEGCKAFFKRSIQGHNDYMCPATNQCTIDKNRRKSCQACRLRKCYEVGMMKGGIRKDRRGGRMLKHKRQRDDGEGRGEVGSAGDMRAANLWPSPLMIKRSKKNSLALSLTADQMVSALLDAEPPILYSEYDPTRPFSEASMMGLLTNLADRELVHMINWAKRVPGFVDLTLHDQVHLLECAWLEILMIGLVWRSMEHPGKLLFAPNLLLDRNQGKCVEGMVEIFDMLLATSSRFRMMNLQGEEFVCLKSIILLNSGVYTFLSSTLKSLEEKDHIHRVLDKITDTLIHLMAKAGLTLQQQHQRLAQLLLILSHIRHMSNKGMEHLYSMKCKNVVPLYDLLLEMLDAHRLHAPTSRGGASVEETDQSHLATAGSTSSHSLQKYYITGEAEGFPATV

Chain of Androgen receptor (Homo sapiens) (P10275 whole entry, looked up): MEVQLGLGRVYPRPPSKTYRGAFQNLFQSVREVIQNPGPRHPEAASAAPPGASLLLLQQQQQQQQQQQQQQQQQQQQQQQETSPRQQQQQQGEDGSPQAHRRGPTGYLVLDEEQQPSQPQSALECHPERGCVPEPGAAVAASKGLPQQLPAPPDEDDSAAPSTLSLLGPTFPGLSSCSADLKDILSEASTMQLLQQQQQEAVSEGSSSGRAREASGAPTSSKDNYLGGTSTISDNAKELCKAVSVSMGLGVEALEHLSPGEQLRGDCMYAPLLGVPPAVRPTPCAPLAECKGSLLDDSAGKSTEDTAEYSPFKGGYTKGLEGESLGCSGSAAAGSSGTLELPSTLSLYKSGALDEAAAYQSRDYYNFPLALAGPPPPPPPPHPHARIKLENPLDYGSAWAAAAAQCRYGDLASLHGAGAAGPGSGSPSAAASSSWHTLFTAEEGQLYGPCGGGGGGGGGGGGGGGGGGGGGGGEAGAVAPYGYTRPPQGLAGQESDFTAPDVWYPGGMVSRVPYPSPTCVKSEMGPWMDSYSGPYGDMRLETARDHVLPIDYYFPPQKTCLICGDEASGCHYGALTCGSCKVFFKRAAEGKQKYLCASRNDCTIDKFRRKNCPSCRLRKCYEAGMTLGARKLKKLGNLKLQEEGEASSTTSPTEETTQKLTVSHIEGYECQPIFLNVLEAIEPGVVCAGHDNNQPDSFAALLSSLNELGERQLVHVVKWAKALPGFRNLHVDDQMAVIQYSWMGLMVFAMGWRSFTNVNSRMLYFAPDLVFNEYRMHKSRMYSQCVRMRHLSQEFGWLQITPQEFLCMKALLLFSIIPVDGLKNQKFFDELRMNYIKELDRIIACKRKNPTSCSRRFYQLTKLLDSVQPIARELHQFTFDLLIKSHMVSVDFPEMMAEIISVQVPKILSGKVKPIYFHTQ

With `CC(C)CCCCCCCOC(=O)c1ccc(C(=O)OCCCCCCCC(C)C)c(C(=O)OCCCCCCCC(C)C)c1`, the Potency result in [1], in experiment [2], in experiment [3], in experiment [4], in experiment [5] and in [7] was “inactive” throughout. Besides, the Potency result in experiment [8], in experiment [9], in experiment [10], in [11], in experiment [12] and in [13] was “inactive” throughout. Further, the Potency result in [14] and in experiment [16] was “inactive” in each case. The call in experiment [6] and in [15] was inactive. The Potency in [17] was 42.6 µM (active).
Consider `CCCCC(CC)COCCC#N` (configuration not stated), for which the Potency result in [1], in [2], in experiment [3], in experiment [4], in experiment [5] and in [7] was “inactive” in each case. In addition, the Potency entry in [8], in [9], in experiment [10], in experiment [11], in experiment [12] and in [13] was “inactive” in each case. Moreover, the Potency result in [14], in [16] and in [17] was “inactive” in each case. The outcome in experiment [6] and in [15] was inactive.
Consider `O=C(O)c1ccccc1[N+](=O)[O-]`, for which the Potency entry in experiment [1], in [2], in experiment [3], in experiment [4], in [5] and in experiment [7] was “inactive” throughout. Moreover, the Potency result in experiment [8], in experiment [9], in experiment [10], in [11], in experiment [12] and in [13] was “inactive” in each case. Further, the Potency entry in [14] and in experiment [16] was “inactive” each time. Further, the compound was classed as inactive in experiment [6] and in experiment [15].
Turning to `C=CC(C)CCC=C(C)C` (configuration not stated), the Potency result in experiment [1], in experiment [2], in experiment [3], in [4], in [5] and in experiment [7] was “inactive” each time. Moreover, the Potency entry in experiment [8], in experiment [9], in experiment [10], in experiment [11], in experiment [12] and in experiment [13] was “inactive” each time. Also, the Potency result in experiment [14], in [16] and in experiment [17] was “inactive” throughout. Also, the outcome in experiment [6] and in experiment [15] was inactive.
For the compound `CCCC(=O)OCCC(C)C`, the Potency result in experiment [1], in experiment [2], in experiment [3], in experiment [4], in [5] and in [7] was “inactive” in each case. Besides, the Potency result in experiment [8], in [9], in experiment [10], in experiment [12], in experiment [13] and in experiment [18] was “inactive” throughout. The Potency entry in experiment [19] and in experiment [14] was “inactive” in each case. Also, the outcome in [6] and in experiment [15] was inactive.
With `O=S(=O)(O)c1cc(Cl)c(Cl)cc1Cl`, the Potency result in [1], in [2], in [3], in [4], in experiment [5] and in [7] was “inactive” each time. For the same compound, the Potency result in experiment [8], in [9], in [11], in experiment [12], in [13] and in experiment [18] was “inactive” each time. Moreover, the Potency result in [19], in [14] and in [17] was “inactive” throughout. The outcome in experiment [6] was inactive.
Consider `Sc1nc(S)nc(S)n1`, for which the Potency entry in experiment [1], in experiment [2], in experiment [3], in [4], in [5] and in experiment [7] was “inactive” each time. The Potency result in experiment [8], in experiment [9], in [10], in experiment [11], in experiment [12] and in experiment [13] was “inactive” each time. Further, the Potency result in experiment [14], in experiment [16] and in experiment [17] was “inactive” throughout. Also, the call in experiment [6] and in experiment [15] was inactive.
As for `CO[C@@H]1COCC[C@@H]1N[C@@H]1CC[C@@](C(=O)N2CCc3ncc(C(F)(F)F)cc3C2)(C(C)C)C1`, the Potency entry in experiment [1], in experiment [2], in experiment [3], in [4], in [5] and in experiment [9] was “inactive” throughout. Besides, the Potency result in experiment [10], in [11], in [12], in [13], in experiment [14] and in [16] was “inactive” in each case. In addition, the Potency entry in experiment [17] is “inactive”. In addition, the compound was called inactive in [6]. The Potency is 17.3 µM (active) in experiment [7] and 15.4 µM (active) in experiment [8].
